# An excerpt weighted towards active compounds, which were near 18% of everything screened.
# RORg inh: qHTS for inhibitors of ROR gamma transcriptional activity; Drosophila S2 Gal4-RORgamma UAS-luciferase reporter, 20 h; 310,000 tested, 5.4% active; Nuclear receptor ROR-gamma (Mus musculus), P51450; AID 2551, 2010; Potency, µM (titrated, usually from 53.6 µM), for inactives: top-dose activity change, negative = inhibition, usual class: inhibitors; further: potency means the concentration at half of the fitted maximal effect; nearly all actives have a fitted effect of over 60% in size
# Target sequence (P51450 whole entry, looked up, the tested form may be a part): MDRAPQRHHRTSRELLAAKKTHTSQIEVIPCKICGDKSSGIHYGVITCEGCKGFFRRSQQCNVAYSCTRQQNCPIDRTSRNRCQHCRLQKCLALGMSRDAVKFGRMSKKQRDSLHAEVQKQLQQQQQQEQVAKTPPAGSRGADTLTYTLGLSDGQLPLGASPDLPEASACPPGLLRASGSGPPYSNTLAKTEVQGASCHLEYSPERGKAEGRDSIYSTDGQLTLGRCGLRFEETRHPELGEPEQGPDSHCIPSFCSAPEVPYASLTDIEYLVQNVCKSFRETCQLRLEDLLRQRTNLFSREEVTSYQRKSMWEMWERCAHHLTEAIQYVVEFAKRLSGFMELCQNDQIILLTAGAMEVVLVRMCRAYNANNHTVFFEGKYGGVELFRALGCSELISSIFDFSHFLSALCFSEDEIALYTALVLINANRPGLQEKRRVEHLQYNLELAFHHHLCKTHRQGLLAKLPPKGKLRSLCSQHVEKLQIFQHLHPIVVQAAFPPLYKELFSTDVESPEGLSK
#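 Using a luciferase readout, inhibitors were identified by reduced reporter activity in Drosophila cells coexpressing a copper-inducible Gal4–ROR gamma fusion and UAS-driven Photinus luciferase, incubated 20 hr after 700 uM copper sulfate.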
# IL1B secr inh: qHTS for Inhibitors of Inflammasome Signaling: IL-1-beta AlphaLISA Primary Screen | THP-1 LPS/ATP IL-1B secretion, AlphaLISA, 16 h; active compounds read low | AID 743279, 2014 | 360,000 tested, 4.7% active | activity change, % at 57.5 µM; in the data active means activity change below about -50%; inconclusive means mostly about -30% to -49%
#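 THP-1 cells pretreated 1 hr with compounds (up to 57.5 uM final), then stimulated with LPS (250 ng/mL final) plus ATP (1.25 mM final); secreted IL-1B measured by AlphaLISA after 16 hr, decreased signal indicating inhibition.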
# VP16 counter: VP16 counterscreen qHTS for inhibitors of ROR gamma transcriptional activity. Drosophila S2 Gal4-VP16 UAS-luciferase, luminescence, 20 h. 310,000 tested, 3.5% active. Potency, µM (titrated, usually from 53.6 µM), for inactives: top-dose activity, negative = inhibition, actives largely listed as inhibitors. AID 2546, 2010;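 further: Gal4-VP16 expression switched on by copper sulfate through the metallothionein promoter; potency means the concentration at half of the fitted maximal effect; nearly all actives have a fitted effect of over 50% in size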
# TDP1 cell CPT: qHTS for Inhibitors of human tyrosyl-DNA phosphodiesterase 1 (TDP1): qHTS in cells in presence of CPT. 420,000 tested, 12% active. Potency, µM (highest dose often 46.2 µM), for inactives: at the highest dose activity change, negative = growth inhibition, hits mostly inhibitors. chicken DT40 Tdp1-/-;hTDP1 cells + 20 nM CPT, ATP luminescence, 48 h; further: potency means the concentration at half of the fitted maximal effect; nearly all actives have a fitted effect of over 55% in size
#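 Chicken DT40 Tdp1-/- cells stably complemented with human TDP1 were seeded at 400 cells/well in medium containing 20 nM camptothecin, exposed to pin-transferred compounds, and grown at 37 °C for at least 48 hr. Viability was read as ATP luminescence.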
# LDHA block: qHTS assay for inhibitors of human lactate dehydrogenase; purified LDHA, NADH/diaphorase-resazurin fluorescence; active compounds read low; activity change, % (values are at about 110 or 230 µM); 480,000 tested, 0.15% active; AID 1347041, 2019; in the data active means activity change below about -30%; inconclusive means mostly about -25% to -30%;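 further: plate controls were DMSO wells for no effect and wells without enzyme for full effect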
#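 Human LDH5 (2 nM) was incubated with 0.06 mM NADH and 0.2 mM pyruvate for 5 min at room temperature in Tris pH 7.4. Remaining NADH was coupled through diaphorase/resazurin, and resorufin fluorescence was read at 0 and 20 min.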
# DT40 TDP1 no CPT: qHTS for Inhibitors of human tyrosyl-DNA phosphodiesterase 1 (TDP1): qHTS in cells in absence of CPT; Potency, µM (doses to about 46.2 µM), inactives show at the top dose activity change, negative = growth inhibition, usual class: inhibitors; 420,000 tested, 15% active; DT40 Tdp1-/- hTDP1 cells, no CPT, ATP luminescence, 48 h; AID 686978, 2013; further: potency means the concentration at half of the fitted maximal effect; nearly all actives have a fitted effect of over 55% in size
#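 Chicken DT40 Tdp1-/- cells complemented with human TDP1, screened without camptothecin (DMSO vehicle only), 400 cells/well. Compounds pin-transferred, cells incubated at 37 °C for at least 48 hr. Growth read as ATP-dependent luminescence (CellTiter-Glo, 30 min at RT).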
# * = called active by the depositor; ? = inconclusive; · = not tested or not shown; [ ] = dose if it differs, or a comment. Unless noted, the call rests on the fitted dose curve; in most records, active means well fitted curve in the direction sought with a large enough effect; inconclusive means small, poorly fitted or top-dose-only effect, or another doubt; inactive means no such curve, though single readings can be large; an effect the other way counts as inactive or inconclusive. Unless noted, on the % scale 0 is the no-effect control and ±100 the full control effect.
SMILES,RORg inh,IL1B secr inh,VP16 counter,TDP1 cell CPT,LDHA block,DT40 TDP1 no CPT
Cc1ccc(-n2ncc(C(=O)NCCN3CCCC3)c2C2CCN(C(=O)OC(C)(C)C)CC2)cc1C,·,·,·,16.4µM*,-2.9,?
O=C(c1ccc(F)cc1)[C@@H]1[C@@H]2CCCN2[C@]2(C(=O)Nc3ccc(F)cc32)[C@@]12C(=O)Nc1ccccc12,·,·,·,·,0.2,·
CC(=O)c1ccc(OCC(O)CN2CCCN(c3ccc(C(F)(F)F)cn3)CC2)cc1 (configuration not stated),·,·,·,·,-3.3,·
O=C1OC(CN(Cc2ccccc2)Cc2ccccc2)CN1N=Cc1ccc([N+](=O)[O-])o1 (configuration not stated),·,-0.6,·,16.4µM*,-2.7,9.2µM*
Cc1ccc(SCc2nc(-c3ccncc3)no2)cc1,36.8%,-7.5,7.2%,5.8µM*,-3.1,13µM*
O=C(N/N=C/c1ccccn1)c1cc(-c2ccccc2Cl)n[nH]1,15.8µM*,-2.1,-2.7%[10 µM],?,-2.7,18.4µM*
Cc1cc(SCC(NC(=O)c2ccccc2)C(=O)O)c2ccccc2n1 (configuration not stated),·,·,·,·,-6.9,·
CCc1nc(Nc2ccc(OC)cc2OC)c2oc3ccccc3c2n1,?,-12.0,-29.3%,7.31µM*,-2.0,20.6µM*
COc1cccc(-c2cnc(C(O)c3cc(Cl)cc(Cl)c3)[nH]2)c1 (configuration not stated),·,-19.9,·,23.1µM*,-13.0,?
Oc1cccc(/C=N/N2CCCCC2)c1O,19.6%,-2.9,27.7%,-24.3%,14.0,?
CN1CCN(c2ccc(-c3cc(NC=O)c4ncc(-c5ccccc5)n4c3)cc2)CC1,·,-7.0,·,20.6µM*,3.7,16.4µM*
CCn1nc([N+](=O)[O-])c(C(C#N)c2nc3cc(C(F)(F)F)ccc3s2)c(Cl)c1=O (configuration not stated),?,-96.7*,?,14.6µM*,8.2,23.1µM*
CCCS(=O)(=O)c1nc(S(=O)(=O)c2ccc(C)cc2)c(NC(C)CC)s1 (configuration not stated),·,·,·,·,-19.8,·
COc1c(F)c(F)c(C(=O)Nc2ccc(N3CCN(Cc4ccccc4)CC3)cc2)c(F)c1F,-0.4%,-9.1,-22.3%,15.8µM*,0.9,11.2µM*
COC(C)C(=O)NCC(C)c1ccccc1 (configuration not stated),·,·,·,·,-1.4,·
CC(=O)CC1(C(C#N)C#N)C(=O)Nc2ccccc21 (configuration not stated),·,·,·,·,-15.8,·
Cc1nc2ccccc2n1S(=O)(=O)c1ccc(S(=O)(=O)N2CCCCCC2)cc1,-6.2%,15.7,9.3%,-6.5%,0.9,-3.7%
Cc1cccc(NC(=O)C(=O)NCC(c2cccnc2)N2CCc3ccccc3C2)c1C (configuration not stated),·,·,·,16.4µM*,-3.7,16.4µM*
O=C(Cn1nc(-c2ccccc2)c2c(c1=O)CCCC2)Nc1ccccc1,·,·,·,·,-2.6,·
COc1cc(NS(=O)(=O)c2ccc(C)c(C)c2)c(OC)cc1Cl,7.8%,7.8,3.8%,18.4µM*,-2.2,?
CCOc1ccccc1NC(=O)NC(C)c1ccc2c(c1)OCO2 (configuration not stated),-1.4%,·,-20.0%,·,·,·
CCOC(=O)c1ccc(S(=O)(=O)N2CCN(S(=O)(=O)CC)CC2)cc1,-29.2%,9.8,-4.3%,-16.9%,-8.9,-4.9%
CCOc1ccc(NC(=O)CC2Nc3cccc4cccc(c34)NC2=O)cc1 (configuration not stated),·,·,·,?,18.5,16.4µM*
COc1ccccc1N1CCN(S(=O)(=O)CCNC(=O)Cc2ccc(F)cc2)CC1,·,-3.7,·,20.6µM*,1.3,?
COc1ccc2[nH]c(C)c(CC(=O)O)c2c1,·,·,·,·,32.1,·
SMILES,RORg inh,IL1B secr inh,VP16 counter,TDP1 cell CPT,LDHA block,DT40 TDP1 no CPT
N#C/C(=C/c1cccs1)c1ccc(C(F)(F)F)cn1,·,·,·,·,0.8,·
Cc1ccc(NC(=O)C(=O)NCC(c2cccnc2)N2CCN(C)CC2)cc1C (configuration not stated),·,·,·,-1.9%,-12.0,-3.7%
O=[N+]([O-])c1ccc2c(c1N1CCCCC1)=NC1(CCCCC1)[N+]=2[O-],14.6%,2.8,-2.6%,20.6µM*,37.3,20.6µM*
C=CCNC(=S)NNC(=O)c1ccc(CSc2nc(C)cc(C)n2)cc1,·,·,·,·,-3.2,·
CCOc1ccc(CNC(=S)N/N=C\c2ccc([N+](=O)[O-])cc2)cc1,1.26µM*,-1.6,2.82µM*,16.4µM*,-2.1,8.2µM*
CC1(C)Cc2c(c(-c3ccco3)nc3sc4c(NCCN5CCOCC5)ncnc4c23)CO1,?,-181.2*,?,8.2µM*,-9.2,20.6µM*
CCOc1ccccc1NC(=O)CCCNC(=O)c1ccc(Cl)cc1,11.6%,28.0,11.3%,7.3%,-5.9,-15.8%
COc1ccc2c(CN3CCN(c4ccccc4O)CC3)cc(=O)oc2c1,·,·,·,·,6.8,·
CCOC(=O)c1c(NC(NC(C)=O)C(Cl)(Cl)Cl)sc2c1CCCC2 (configuration not stated),?,14.3,-16.2%,16.4µM*,3.0,?
OC(Cc1ccnc2ccccc12)C(Cl)(Cl)Cl (configuration not stated),·,8.4,·,?,3.9,10.3µM*
O=C(CS(=O)(=O)c1ccccc1)Nc1ncc([N+](=O)[O-])s1,-3.3%,23.7,2.9%,-2.9%,-3.0,-9.1%

# Screening results deposited in PubChem by National Center for Advancing Translational Sciences (NCATS).
